# Shown are actives, neighbours in structure and some others; about 21% of the full set was active somewhere.
# NS1 inh: qHTS Assay for Inhibitors of Influenza NS1 Protein Function. Potency, µM (doses to about 46.1 µM). 270,000 compounds, 0.4% hits; calls by dose curve; note: actives are rising curves; nearly all actives have a fitted effect of over 50% in size
#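 Compounds were scored for reversing the slow growth caused by influenza A NS1 in S. cerevisiae, measured by optical density at 600 nm. Assay medium contained 2% galactose at pH 6.0; NS1-free yeast of the same strain were the positive control.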
# SARS PLP yeast: qHTS of Yeast-based Assay for SARS-CoV PLP; S. cerevisiae expressing SARS-CoV PLpro, growth rescue; Potency, µM (series often up to 32.9 µM), actives largely listed as activators; 330,000 compounds, 0.19% hits; AID 485353, 2010; calls by dose curve; note: nearly all actives have a fitted effect of over 55% in size
# Pf growth 96h: Primary qHTS for delayed death inhibitors of the malarial parasite plastid, 96 hour incubation. 320,000 compounds, 6.9% hits. Potency, µM (highest dose often 28.7 µM), most hits filed as inhibitors. AID 504834, 2011. P. falciparum luciferase reporter growth, 96 h
#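 P. falciparum expressing integrated firefly luciferase, in erythrocytes at 2% hematocrit, 0.05% parasitemia, incubated with compounds 96 h at 37 C, 5% CO2. Growth inhibition read as loss of luminescence; two-generation exposure targets delayed-death apicoplast inhibitors.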
# CHX counter: Cycloheximide Counterscreen for Small Molecule Inhibitors of Shiga Toxin; 300,000 compounds, 12% hits; max response, %; cell reporter, cycloheximide protein synthesis inhibition counterscreen; in the data active = max response mostly above about 13%, no sharp cut-off; inactive = mostly below about 14%; note: read at 38.3 µM for the half of the compounds with a filed dose
# Pf growth 48h: Primary qHTS for delayed death inhibitors of the malarial parasite plastid, 48 hour incubation. P. falciparum luciferase growth in erythrocytes, 48 h. Potency, µM (top dose mostly 28.7 µM), actives largely listed as inhibitors. 310,000 compounds, 5.9% hits. AID 504832, 2011
#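 Luciferase-expressing P. falciparum in infected erythrocytes (2% hematocrit, 0.1% parasitemia final) in RPMI 1640/0.5% Albumax were exposed to compound for 48 hours at 37 C, 5% CO2; growth read as luminescence.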
# Shiga toxin inh: A qHTS for Small Molecule Inhibitors of Shiga Toxin | 290,000 compounds, 9.2% hits | inhibition, % at 38.7 µM | Vero cells, Shiga toxin protein synthesis inhibition reporter; in the data active = inhibition mostly above about 28%, no sharp cut-off; inactive = mostly below about 43%
# Hits are given with their value; i = inactive; ? = inconclusive; nt = no result shown; [ ] = dose if it differs, or a comment. Unless noted, calls come from the whole dose curve; as a rule, active = well fitted inhibition curve with a large enough effect; inconclusive = small, poorly fitted or top-dose-only effect, or another doubt; inactive = no such curve, though single readings can be large or run the other way.
SMILES,NS1 inh,SARS PLP yeast,Pf growth 96h,CHX counter,Pf growth 48h,Shiga toxin inh
CC(C)(C)N1CC23C=CC(C[C@@H]2C1=O)O3 (stereo partly specified),nt,i,i,nt,i,nt
CCc1ccc2oc(=O)cc(CN3CCN(Cc4ccccc4)CC3)c2c1,i,i,?,i,?,i
Cc1ccc(C(=O)NC(=S)Nc2ccc3[nH]c(=O)[nH]c3c2)c(C)c1,i,i,?,i,i,i
CCC(=O)N1CCc2cc(S(=O)(=O)CCC(=O)N(C)c3ccc(OC)cc3)ccc21,i,i,i,i,i,i
Cc1ccc(NC(=O)Nc2cccc(C)n2)cc1,i,i,i,49,i,103
O=C(NNC(=O)c1ccc2c(c1)OCO2)NC1CCCCC1,i,i,i,i,i,i
O=C(Nc1cccc([N+](=O)[O-])c1)c1ccn[nH]1,nt,i,?,60,i,76
COc1ccc(OC)c(CN2CCN(C(=O)c3ccco3)CC2)c1,i,i,?,i,i,i
N#Cc1ccc2c(c1)C[C@]1(CCCCN3C(=O)c4ccccc4C3=O)Oc3c(c(=O)oc4ccccc34)C2O1,i,i[6.58 µM],i[5.75 µM],i,1.7µM,i
O=C(NC(=S)NC1CCSC1=O)c1ccc([N+](=O)[O-])cc1 (stereo unspecified),i,i,10µM,i,i,i
O=S(=O)(NCCS(=O)(=O)N1CCN(c2ccccc2)CC1)c1ccccc1,i,i,i,i,i,i
COc1ccc(Nc2cc(C(=O)NCc3ccccn3)c3ccccc3n2)c(OC)c1,nt,i,13µM,i,i,i
O=C(Nc1nccs1)c1nc[nH]c1C(=O)NCc1ccccc1,nt,i,?,nt,?,nt
CCCc1cc(=O)[nH]c(SCC(=O)N(CCOC)c2c(N)n(Cc3ccccc3)c(=O)[nH]c2=O)n1,nt,i,i,nt,i,nt
CCCCCc1ccc(-c2ccc(OC)cc2)nc1,i,i,10µM,i,i,i
CCOc1ccc(-c2n[nH]c(=S)c3ccccc23)cc1,i,i,1.65µM,i,?,i
CC12CCC(=O)N1C(C(=O)Nc1nc3ccccc3s1)CS2 (stereo unspecified),nt,i,i,nt,i,nt
CC(C)CC(=O)N1CCN(C(=O)c2ccc(F)cc2)CC1,i,i,13.1µM,i,i,i
CCOC(=O)N1CCC(=NNC(=O)COc2cccc(C)c2)CC1,i,i,?,i,i,i
COc1ccc(OCc2cc(C(=O)NCc3cccc(C)n3)no2)c(Cl)c1,i,i,i,61,i,138
Cc1cccc(N2CCN(C(=O)Cn3cccc3)CC2)c1C,i,i,4.1µM,i,nt,i
COc1cccc(-n2c([S-])c(C(=O)Nc3ccc(C(F)(F)F)cc3)[n+]3ccccc23)c1,nt,i,i,i,?,i
CC(=O)N1c2ccc(S(=O)(=O)NCCC(=O)Nc3ncccc3C)cc2CC1C (stereo unspecified),i,i,i,i,i,i
c1ccc(Nc2ncnc3[nH]ncc23)cc1,i,i,i,i,i,i
CCc1nnc(NC(=O)/C=C/c2ccco2)s1,i,i,i,26.7,i,i
SMILES,NS1 inh,SARS PLP yeast,Pf growth 96h,CHX counter,Pf growth 48h,Shiga toxin inh
CCOc1ccc(NC(=O)CSC2=NN3CCCC(=O)N=C3S2)cc1,i,i,i,i,?,i
CCN(CC(=O)Nc1ccccc1C(F)(F)F)C(=O)CSCc1ccc(C)cc1,nt,i,i,nt,i,nt
CN(Cc1ccc(OC(F)F)cc1)C(=O)c1ccc2c(=O)n3c(nc2c1)CCC3,nt,i,?,nt,?,nt
C=CCc1cccc2cc(C(=O)NC3CCCCC3)c(=O)oc12,nt,i,i,i,i,88
COc1cc(NC(=O)c2cc(CC(C)C)on2)c(OC)cc1Cl,i,i,i,i,?,i
O=C(Nc1cccc(-c2nnc(-c3ccco3)o2)c1)c1ccccc1,nt,i,i,i,i[5.75 µM],i
COc1ccc(-c2csc(/C(C#N)=C(\O)CSc3nccn3C)n2)cc1OC,i,i,?,i,?,i
CSc1ncc(C(=O)Nc2ccc(C(C)=O)cc2)c(C)n1,i,i,2.62µM,34.9,?,79.7
O=C(CC1CCCC1)Nc1ccc2c(c1)CCC2,i,i,i,29,i,51
COc1ccc(C(=O)Oc2ccc3c(c2)OCO3)cc1OC,i,i,i,30,i,75
CN(C)C(=S)SCC(=O)NCc1ccc(F)cc1,nt,i,?,29,i,51
CCc1ccc2oc(=O)cc(CN(C)Cc3ccccc3)c2c1,i,i,nt,i,8.28µM,i

# Bioassay records from PubChem BioAssay.
